About 83,000 compounds went through this panel and 20% of them were active in at least one assay; those are over-represented in the sample as a whole.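 Cell lines were cultured in 96-well plates, exposed to a single compound concentration, and assessed for percent growth 48 hours later.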 Values without a mark were called inactive. Activity calls are given as the source filed them. The calls were made as follows: active = growth percent below 10; inactive = the rest.

For 9 compounds, growth results are on record in PubChem BioAssay (NCI).

Among the test systems are DU-145 prostate; K-562 leukemia; MALME-3M melanoma; MDA-MB-231 breast; SF-268 CNS; SF-295 CNS; SF-539 CNS; UACC-257 melanoma; M14 melanoma; HCT-15 colon; HT29 colon; SNB-75 CNS; SNB-19 CNS; PC-3 prostate; SK-MEL-5 melanoma; UACC-62 melanoma; LOX IMVI melanoma; SK-MEL-28 melanoma; RXF 393 renal.
Common to all, as to experiment: NCI-60 one-dose screen, 48 h (100 = growth as untreated, 0 = no growth, -100 = all killed)
Holding throughout (conditions): 10 µM unless noted

With `CN1CCCCC1CCN1c2ccccc2Sc2ccc(Br)cc21` (stereo unspecified), the growth in the experiment on DU-145 prostate is 77.9%; in the experiment with K-562 leukemia, 2.32% (active); in the experiment on MALME-3M melanoma it was 78.4%; in the experiment with MDA-MB-231 breast it was 67.6%; with SF-268 CNS, 66.3%; with SF-295 CNS, 59.6%. Besides, the growth is 95.9% in the experiment on SF-539 CNS; 70.7% in the experiment on UACC-257 melanoma; 49.1% in the experiment on M14 melanoma; 54.6% in the experiment on HCT-15 colon; 29.8% with HT29 colon; 3.86% (active) with SNB-75 CNS. The growth was 97.4% with SNB-19 CNS; 56.2% in the experiment on PC-3 prostate; 60.3% with SK-MEL-5 melanoma; 76.8% in the experiment with UACC-62 melanoma; 60% with LOX IMVI melanoma; 68.6% with SK-MEL-28 melanoma.
Turning to `CN1CCCCC1CCN1c2ccccc2Sc2ccc(Cl)cc21` (stereo unspecified), the growth in the experiment on DU-145 prostate is 67%; in the experiment on K-562 leukemia, 7.99% (active); in the experiment with MALME-3M melanoma it was 83.2%; in the experiment on MDA-MB-231 breast it was 65.9%; in the experiment on SF-268 CNS, 65.8%; in the experiment with SF-295 CNS, 76.6%. For the same compound, the growth was 90.9% in the experiment with SF-539 CNS; 67.4% in the experiment with UACC-257 melanoma; 45.2% with M14 melanoma; 49.3% with HCT-15 colon; 31.4% with HT29 colon; 7.16% (active) with SNB-75 CNS. Besides, the growth with SNB-19 CNS is 97%; in the experiment on PC-3 prostate, 59.5%; with SK-MEL-5 melanoma it was 55.7%; in the experiment with UACC-62 melanoma, 77.9%; in the experiment with LOX IMVI melanoma, 68.1%; with SK-MEL-28 melanoma, 75%.
As for `O=C1Nc2ccc(Br)cc2C12CC(c1ccccc1)=NN2` (stereo unspecified), the growth was 69.9% in the experiment on DU-145 prostate; 23.8% with K-562 leukemia; 37.9% in the experiment with MALME-3M melanoma; 50.6% in the experiment on MDA-MB-231 breast; 61.4% in the experiment on RXF 393 renal; 58.7% in the experiment on SF-268 CNS. Moreover, the growth is 32.9% in the experiment on SF-539 CNS; 28.2% in the experiment on M14 melanoma; 32.7% in the experiment on HCT-15 colon; 12.1% in the experiment on HT29 colon; 28.1% in the experiment on SNB-75 CNS; 69.1% in the experiment on SNB-19 CNS. For the same compound, the growth with PC-3 prostate is 29.4%; in the experiment with SK-MEL-5 melanoma, 23.9%; in the experiment on UACC-62 melanoma, 48.2%; in the experiment with LOX IMVI melanoma, 51.9%; in the experiment on SK-MEL-28 melanoma, 56.2%.
Take `CC(=O)Oc1cc2cnc3c4cc(OC(C)=O)c(OC(C)=O)cc4ccc3c2cc1OC(C)=O`: the growth in the experiment with DU-145 prostate was 16.6%; in the experiment on K-562 leukemia it was 6.46% (active); in the experiment on MALME-3M melanoma, 6.96% (active); with MDA-MB-231 breast, 26.3%; with SF-268 CNS, 12.2%; with SF-295 CNS it was 13.9%. Further, the growth is -10.8% (active) in the experiment on SF-539 CNS; 20.6% in the experiment with UACC-257 melanoma; 13.9% with M14 melanoma; 25.1% with HCT-15 colon; 17.4% in the experiment with HT29 colon; -5.27% (active) in the experiment with SNB-75 CNS. In addition, the growth was 33.9% in the experiment on SNB-19 CNS; 21.6% with PC-3 prostate; 13.1% in the experiment with SK-MEL-5 melanoma; -22% (active) with UACC-62 melanoma; 10.6% in the experiment on LOX IMVI melanoma; 42.7% with SK-MEL-28 melanoma.
For the compound `Cc1ccc(C2CC3c4ccccc4C2C2CCCCN32)cc1` (stereo unspecified), the growth in the experiment on DU-145 prostate was 108%; in the experiment with K-562 leukemia, 72%; in the experiment with MALME-3M melanoma, 85.6%; in the experiment on MDA-MB-231 breast it was 109%; with SF-268 CNS, 90.1%; with SF-295 CNS, 78.4%. For the same compound, the growth with SF-539 CNS was 91.4%; in the experiment on UACC-257 melanoma it was 59.9%; in the experiment with M14 melanoma it was 94.5%; in the experiment on HCT-15 colon, 99.8%; in the experiment with HT29 colon, 90.4%; in the experiment on SNB-75 CNS, 69.9%. For the same compound, the growth was 87.4% in the experiment on SNB-19 CNS; 80% with PC-3 prostate; 76.4% with SK-MEL-5 melanoma; 99.3% in the experiment on UACC-62 melanoma; 84.4% in the experiment on LOX IMVI melanoma; 96.4% in the experiment on SK-MEL-28 melanoma.
Take `CC1(C)OCC2OC3(C(=O)O)OC(C)(C)OC3C2O1` (stereo unspecified): the growth is 104% with DU-145 prostate; 95.9% in the experiment with K-562 leukemia; 104% with MALME-3M melanoma; 107% in the experiment with MDA-MB-231 breast; 101% in the experiment with SF-268 CNS; 97% in the experiment on SF-295 CNS. In addition, the growth in the experiment on SF-539 CNS is 108%; in the experiment with UACC-257 melanoma, 90%; with M14 melanoma it was 111%; in the experiment with HCT-15 colon, 99.6%; in the experiment on HT29 colon, 108%; in the experiment with SNB-75 CNS, 89.2%. Moreover, the growth in the experiment on SNB-19 CNS was 100%; in the experiment with PC-3 prostate it was 106%; in the experiment with SK-MEL-5 melanoma, 105%; with UACC-62 melanoma, 111%; with LOX IMVI melanoma, 84.5%; in the experiment on SK-MEL-28 melanoma, 124%.
For the compound `COc1ccc(/C=N\NC(=O)c2ccncc2)cc1O`, the growth with DU-145 prostate is 99.4%; with K-562 leukemia, 96.4%; in the experiment on MALME-3M melanoma, 78.9%; with MDA-MB-231 breast, 94.8%; with SF-268 CNS, 99%; with SF-295 CNS, 92.5%. The growth in the experiment with SF-539 CNS was 107%; with UACC-257 melanoma, 89.1%; in the experiment on M14 melanoma it was 101%; in the experiment on HCT-15 colon it was 107%; in the experiment on HT29 colon, 112%; with SNB-75 CNS it was 74.8%. Moreover, the growth was 95.1% with SNB-19 CNS; 106% in the experiment with PC-3 prostate; 92.5% with SK-MEL-5 melanoma; 99.8% with UACC-62 melanoma; 97.2% in the experiment with LOX IMVI melanoma; 104% with SK-MEL-28 melanoma.
Regarding `O=C(Nc1ccc(F)cc1)Nc1ccc(CCO)cc1`, the growth is 111% in the experiment with DU-145 prostate; 103% with K-562 leukemia; 94.3% with MALME-3M melanoma; 114% with MDA-MB-231 breast; 109% with SF-268 CNS; 105% with SF-295 CNS. The growth with SF-539 CNS was 105%; in the experiment on UACC-257 melanoma, 102%; in the experiment on M14 melanoma, 117%; with HCT-15 colon, 102%; with HT29 colon, 103%; with SNB-75 CNS, 72.6%. The growth in the experiment on SNB-19 CNS is 107%; in the experiment with PC-3 prostate it was 108%; in the experiment with SK-MEL-5 melanoma, 104%; with UACC-62 melanoma, 107%; in the experiment with LOX IMVI melanoma it was 111%; in the experiment with SK-MEL-28 melanoma it was 106%.
`CCCCCC(=O)N(CCCC)CCCC`: the growth in the experiment on DU-145 prostate is 120%; in the experiment on K-562 leukemia, 94.8%; in the experiment on MALME-3M melanoma, 96.8%; in the experiment on MDA-MB-231 breast, 99.7%; in the experiment with SF-268 CNS, 115%; in the experiment with SF-295 CNS it was 88.2%. Besides, the growth with SF-539 CNS is 97.4%; in the experiment with UACC-257 melanoma it was 92.1%; in the experiment on M14 melanoma it was 104%; in the experiment on HCT-15 colon, 96.8%; in the experiment on HT29 colon, 111%; with SNB-75 CNS, 86.5%. The growth in the experiment with SNB-19 CNS was 92.9%; with PC-3 prostate, 99.8%; with SK-MEL-5 melanoma it was 98.6%; with UACC-62 melanoma, 94.2%; in the experiment on LOX IMVI melanoma, 110%; with SK-MEL-28 melanoma, 104%.
